High-throughput results (PubChem)
Rows were chosen to be rich in hits. Some 4.1% of all compounds tested hit in one or more screens of this group.
DAX1 inh-1: inhibitors of human orphan nuclear receptor DAX1 (NR0B1); P51843; HEK293 Gal4-DAX1 luciferase reporter, luminescence; inhibition, % at 6.75 µM; 340,000 compounds, 0.99% hits; AID 504766;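 active = inhibition above the mean over all tested compounds plus 3 SD, cut at about 4.2% in these data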;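 also: 0% = DAX1-transfected cells with DMSO and 100% = empty-vector control cells with DMSO; inhibition shows as a rise in luminescence from relieved DAX1 repression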
DAX1 inh-2: inhibitors of DAX1 repression of SF-1 activated StAR promoter. 370,000 compounds, 1.1% hits. inhibition, % at 6.8 µM. AID 652010. HEK293T StAR-luciferase reporter, SF-1/DAX-1 repression relief;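 active = inhibition above the mean over all tested compounds plus 3 SD, cut at about 3.6% in these data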;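 also: 0% = DAX-1 cells with DMSO and 100% = cells lacking DAX-1 with DMSO; higher inhibition means more luminescence from relief of DAX-1 repression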
hgDAF-12 ag: hgDAF-12 agonism, primary luciferase screen. HEK293 GAL4-hgDAF12 UAS-luciferase reporter, agonist luminescence; normalized to butyrate control. activation, % at 6.8 µM. 370,000 compounds, 1.8% hits;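 active = activation above a cutoff set at the mean of all screened compounds plus 3 SD, cut at about 10% in these data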;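 also: 0% = DMSO wells and 100% = sodium butyrate wells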
hcDAF-12 act: activators of H. contortus DAF-12 nuclear receptor. HEK293 hcDAF-12 lit1-tk-luc reporter, luminescence; 0% DMSO, 100% Δ7-dafachronic acid. activation, % at 6.8 µM. 370,000 compounds, 1.4% hits;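 active = activation above the mean of all tested compounds plus 3 SD, cut at about 5.5% in these data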;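 also: 100% = response to 3 µM Δ7-dafachronic acid high control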
ssDAF12 agonist: activates DAF-12 receptor from parasite S. stercoralis. HEK293 ssDAF-12/GRIP1 lit1-tk-luc reporter, luminescence; % of 3 µM dafachronic acid response. activation, % at 6.8 µM. 370,000 compounds, 1% hits. AID 652126;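 active = activation above the mean over all tested compounds plus 3 SD, cut at about 0.9% in these data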;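 also: 0% = DMSO-only wells and 100% = 3 µM delta7-dafachronic acid wells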
LXR ag: activates human LXR-beta, counter-screen for hcDAF-12 agonists. 3,400 tested, under 10 active. shares compounds with hcDAF-12 act. activation, % at 6.8 µM. HEK293 Gal4-LXR tk-luc reporter, luminescence, 24 h; normalized: DMSO 0%, positive control 100%. AID 743027;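 active = mean percent activation of the reporter above a cutoff set as the average over tested compounds plus their standard deviation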
Target sequence (P55055 whole entry, looked up, the tested form may be a part): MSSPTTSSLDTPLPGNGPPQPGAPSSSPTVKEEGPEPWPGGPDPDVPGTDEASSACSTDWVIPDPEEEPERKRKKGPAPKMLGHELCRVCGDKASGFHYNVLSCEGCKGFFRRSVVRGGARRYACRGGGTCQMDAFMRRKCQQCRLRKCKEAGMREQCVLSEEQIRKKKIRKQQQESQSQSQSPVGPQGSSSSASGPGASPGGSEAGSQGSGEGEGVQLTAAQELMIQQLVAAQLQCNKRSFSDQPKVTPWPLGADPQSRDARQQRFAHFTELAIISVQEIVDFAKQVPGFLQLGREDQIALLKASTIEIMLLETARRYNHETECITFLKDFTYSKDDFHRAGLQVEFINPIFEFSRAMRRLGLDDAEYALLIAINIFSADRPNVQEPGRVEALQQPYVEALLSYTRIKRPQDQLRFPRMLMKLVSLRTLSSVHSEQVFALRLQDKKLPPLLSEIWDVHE
hcDAF12 ag: hcDAF-12 agonism, confirmation assay. AID 743032. 3,400 compounds, 61% hits. activation, % at 6.8 µM. shares compounds with hcDAF-12 act. HEK293 hcDAF-12 lit1-tk-luc reporter, luminescence; % of Δ7-dafachronic acid response;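 active = mean activation across triplicate tests above the threshold derived from the earlier primary screen, cut at about 5.5% in these data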;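 also: 0% = DMSO only wells and 100% = 3 µM Δ7-dafachronic acid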
hgDAF12 conf: hgDAF-12 agonism, confirmation assay; shares compounds with hgDAF-12 ag; HEK293 GAL4-hgDAF12 luciferase reporter, agonist mode; percent of butyrate response; activation, % at 6.8 µM; 3,300 compounds, 80% hits; AID 743050;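 active = mean activation over triplicate wells above the hit cutoff derived from the earlier primary screen, cut at about 11% in these data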;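 also: 0% = DMSO low control and 100% = 2 mM sodium butyrate high control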
LXR ag 2: counter-screen for DAF-12 agonists: agonists of human LXR-beta. shares compounds with hgDAF-12 ag. HEK293 Gal4-LXR luciferase reporter, 24 h. activation, % at 6.8 µM. 3,300 tested, under 10 active. AID 743051;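 active = mean activation of the triplicate above a set limit carried over from the primary screen, none filed active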
Numbers without * were called inactive.

`COc1ccc(OC)c2c1sc(=NC(=O)c1ccco1)n2C` gave DAX1 inh-1 1, DAX1 inh-2 0, hgDAF-12 ag 3, hcDAF-12 act 4 and ssDAF12 agonist -1.
Cc1nn(-c2nc3ccccc3s2)c(N)c1-c1ccccc1 was read as DAX1 inh-1 4, DAX1 inh-2 4.5*, hgDAF-12 ag 19*, hcDAF-12 act 15*, ssDAF12 agonist 0, LXR ag 1, hcDAF12 ag 5, hgDAF12 conf 18* and LXR ag 2 1.
`COc1ccc2cc(-c3ccccc3F)ncc2c1` gave DAX1 inh-1 2, DAX1 inh-2 3, hgDAF-12 ag 16*, hcDAF-12 act 11*, ssDAF12 agonist 1.1*, LXR ag 2, hcDAF12 ag 11*, hgDAF12 conf 24* and LXR ag 2 2.
Cc1noc(C(=O)Nc2ccc(C#N)cc2)c1Cl was read as DAX1 inh-1 -1, DAX1 inh-2 0, hgDAF-12 ag 5, hcDAF-12 act -2 and ssDAF12 agonist -1.
Fc1ccccc1-c1ccc(/C=N/Nc2nc3ccccc3[nH]2)o1 was read as DAX1 inh-1 1, DAX1 inh-2 2, hgDAF-12 ag 21*, hcDAF-12 act 13*, ssDAF12 agonist 3.4*, LXR ag 1, hcDAF12 ag 13*, hgDAF12 conf 18* and LXR ag 2 1.
Screening Cc1ccc(-c2csc(Nc3ccccn3)n2)cc1 returned DAX1 inh-1 -3, DAX1 inh-2 2, hgDAF-12 ag 16*, hcDAF-12 act 8.2*, ssDAF12 agonist 2.2*, LXR ag 2, hcDAF12 ag 9.9*, hgDAF12 conf 19* and LXR ag 2 1.
N/C(=N\OC(=O)c1ccc(Cl)cc1)c1[nH]ncc1Br was read as DAX1 inh-1 3, DAX1 inh-2 3, hgDAF-12 ag 19*, hcDAF-12 act 12*, ssDAF12 agonist 1, LXR ag 2, hcDAF12 ag 7.3*, hgDAF12 conf 21* and LXR ag 2 1.
`Cc1occc1C(=O)Nc1ccc2ccccc2c1` gave DAX1 inh-1 4.4*, DAX1 inh-2 2, hgDAF-12 ag 14*, hcDAF-12 act 11*, ssDAF12 agonist 1.4*, LXR ag 1, hcDAF12 ag 5, hgDAF12 conf 16* and LXR ag 2 1.
Screening Cc1ccc(Nc2nc(CSc3nnc(-c4ccncc4)n3C)cs2)cc1 returned DAX1 inh-1 -2, DAX1 inh-2 4, hgDAF-12 ag 16*, hcDAF-12 act 7.3*, ssDAF12 agonist 0, LXR ag 1, hcDAF12 ag 4, hgDAF12 conf 15* and LXR ag 2 0.
For COc1ccc(CN2C(=O)N3Cc4ccc(C)cc4C3CS2(=O)=O)cc1 (centres undefined) the results were DAX1 inh-2 -1, hgDAF-12 ag 1, hcDAF-12 act 0 and ssDAF12 agonist -1.
Screening COC(=O)[C@]12C[C@H](CC(=O)N3CCN(C(=O)C4CC4)CC3)C(=O)N(Cc3ccc(Cl)cc3Cl)C1=C[C@H](COCc1ccccc1)O[C@@H]2C returned DAX1 inh-2 -1, hgDAF-12 ag 0, hcDAF-12 act -3 and ssDAF12 agonist -1.
Cc1cc(C(=O)CN2C(=O)c3ccccc3C2=O)c(C)n1Cc1cccs1 was read as DAX1 inh-1 0, DAX1 inh-2 1, hgDAF-12 ag 6, hcDAF-12 act 3 and ssDAF12 agonist -1.
`O=C(Nc1nccs1)c1csc2c1CCCC2` gave DAX1 inh-1 1, DAX1 inh-2 0, hgDAF-12 ag 14*, hcDAF-12 act 7.2*, ssDAF12 agonist 0, LXR ag 0, hcDAF12 ag 4, hgDAF12 conf 10 and LXR ag 2 0.
